High-throughput results (PubChem BioAssay)
The full list was thinned out, with hits kept by preference.
Giardia FBPA inh – Giardia lamblia aldolase inhibition | Potency, µM (series often up to 59.6 µM), inactives show at the highest dose activity, negative = inhibition, most hits filed as inhibitors | purified Giardia FBPA | hit rate 0.71% among 290,000 | A8B2U2; also: potency is read from the fitted curve at half-maximal effect; % is scaled to controls: 0 for no effect and ±100 for the full control effect; nearly all actives have a fitted effect of over 55% in size
Target sequence (A8B2U2 whole entry, looked up): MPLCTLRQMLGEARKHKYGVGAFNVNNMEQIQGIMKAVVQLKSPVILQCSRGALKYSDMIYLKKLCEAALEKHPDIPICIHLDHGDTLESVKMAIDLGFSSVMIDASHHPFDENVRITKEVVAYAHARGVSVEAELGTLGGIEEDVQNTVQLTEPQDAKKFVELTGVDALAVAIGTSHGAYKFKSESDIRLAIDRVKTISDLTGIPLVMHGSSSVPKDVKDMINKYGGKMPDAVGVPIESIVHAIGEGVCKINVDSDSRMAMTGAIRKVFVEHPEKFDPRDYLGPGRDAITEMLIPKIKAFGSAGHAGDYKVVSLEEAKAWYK
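40 nM FBPA preincubated 10 min at RT with compound (up to 57.5 uM final), then substrate plus GAPDH/TPI/NAD/arsenate coupling and diaphorase/resazurin added. Fluorescence read after 20 min at RT, 525/598 nm.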
LmPK inhibitor – blocks Leishmania mexicana pyruvate kinase activity; Q27686; purified LmPK, Kinase-Glo ATP luminescence, 1 h; Potency, µM (titrated, usually from 57.5 µM), for the others: at the highest dose activity change, negative = inhibition, hits mostly inhibitors; hit rate 0.37% among 290,000; AID 1721; also: potency is read from the fitted curve at half-maximal effect; % is scaled to controls: 0 for no effect and ±100 for the full control effect
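Pyruvate kinase activity monitored as ATP production (luciferase luminescence). Conditions: 0.1 nM enzyme, 0.5 mM PEP, 0.1 mM ADP, 1 h, RT; normalized against uninhibited and no-enzyme wells.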
Cycloheximide cs – counter-screen hit for Shiga toxin inhibitors, cycloheximide. cell reporter, cycloheximide protein synthesis inhibition counterscreen. max response, %. hit rate 12% among 300,000. AID 2314; in the data active = max response mostly above about 13%, no sharp cut-off; inactive = mostly below about 14%; also: read at 38.3 µM for the half of the compounds with a filed dose; 0% is about no effect
Sm TGR inh – S. mansoni TGR enzyme inhibition; Q962Y6; purified TGR, DTNB reduction, TNB absorbance 405 nm; Potency, µM (highest dose often 114 µM), inactives show at the highest dose activity change, negative = inhibition, actives largely listed as inhibitors; hit rate 3% among 360,000; AID 485364; also: potency is read from the fitted curve at half-maximal effect; % is scaled to controls: 0 for no effect and ±100 for the full control effect; nearly all actives have a fitted effect of over 60% in size
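Kinetic colorimetric format: TGR-catalysed, NADPH-driven DTNB reduction monitored via TNB absorbance. Enzyme dispensed at 20 nM; compound exposure 15 min at room temperature before reaction start.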
Shiga inhibitor – Shiga toxin inhibition | Vero cells, Shiga toxin protein synthesis inhibition reporter | inhibition, % at 38.7 µM | hit rate 9.2% among 290,000; in the data active = inhibition mostly above about 28%, no sharp cut-off; inactive = mostly below about 43%; also: 0% is about no effect
Tb PYK inh – inhibitors of Trypanosoma brucei pyruvate kinase; TbPYK enzyme, Kinase-Glo Plus ATP luminescence, 45 min; Potency, µM (highest dose often 76.8 µM), for the others: at the top dose activity, negative = inhibition, hits mostly inhibitors; hit rate 0.12% among 410,000; AID 624173; also: potency is read from the fitted curve at half-maximal effect; % is scaled to controls: 0 for no effect and ±100 for the full control effect; nearly all actives have a fitted effect of over 50% in size
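Readout: single end-point luminescence (Kinase-Glo Plus, 10 min). Reaction conditions were TbPYK/substrate plus 130 uM ADP, 45 min at RT, pH 7.2 TEA buffer. No-enzyme wells served as controls, and data were normalized before concentration-response fitting.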
* = called active by the depositor; [ ] = remark or other dose. Unless noted, calls follow the shape of the dose curve; as a rule, active = well fitted curve in the direction sought with a large enough effect; inconclusive = small, poorly fitted or top-dose-only effect, or another doubt; inactive = no such curve, though single readings can be large; an effect the other way counts as inactive or inconclusive.

`CC(=O)Nc1ccc2nc(NC(=O)c3ccco3)sc2c1` gave Giardia FBPA inh -9.9%, LmPK inhibitor -15.2%, Cycloheximide cs 25.3*, Sm TGR inh -22.2%, Shiga inhibitor 36.2* and Tb PYK inh 4.7%.
`CC(C)=CCN1CCN(Cc2cnc(N3CCCC3)s2)CC1CCO` (configuration not stated) gave Giardia FBPA inh -0.3%, LmPK inhibitor -13.1%, Cycloheximide cs -2.2, Sm TGR inh 4.8%, Shiga inhibitor -12.0 and Tb PYK inh 1.3%.
Screening CC(CCn1cccn1)NC(=O)c1cc(COc2ccc(F)cc2F)on1 (configuration not stated) returned Giardia FBPA inh 3.0%, LmPK inhibitor 0.2%, Cycloheximide cs -3.9, Sm TGR inh 4.5%, Shiga inhibitor 9.1 and Tb PYK inh -1.0%.
Cc1csc(SCC(=O)c2cc(C)n(Cc3cccs3)c2C)n1 was read as Giardia FBPA inh -4.3%, LmPK inhibitor -6.7%, Cycloheximide cs 16.8*, Sm TGR inh -11.1%, Shiga inhibitor 31.6* and Tb PYK inh 1.7%.
`COCCN1CCn2c(nc3cc(NC(=O)NC4CCCCC4)ccc32)C1` gave Giardia FBPA inh inconclusive, LmPK inhibitor 7.8%, Cycloheximide cs -0.2, Sm TGR inh 8.91µM*, Shiga inhibitor -19.0 and Tb PYK inh -8.1%.
`O=C(CCl)Nc1cc(-c2ccccc2)nn1-c1ccccc1` gave Giardia FBPA inh -0.5%, LmPK inhibitor 0.6%, Cycloheximide cs 27.5*, Sm TGR inh 12.6µM*, Shiga inhibitor 7.2 and Tb PYK inh 12.2%.
`CC[C@H](NC(=O)[C@H](CCC(=O)O)NC(=O)[C@H](CCC(=O)O)NC(=O)[C@H](CC(=O)O[S+](=O)([O-])c1cccc2c(NCCN)cccc12)NC(=O)[C@H](CCC(=O)O)NC(=O)[C@H](CC(=O)O)NC(C)=O)C(=O)ON[C@@H](C)C(=O)N[C@@H](CO)C(=O)N[C@@H](CCCCNC(=O)c1ccc(N=Nc2ccc(N(C)C)cc2)cc1)C(N)=O` gave Giardia FBPA inh -4.9%, Cycloheximide cs 7.6 and Shiga inhibitor 23.2.
For O=C(C1=C(O)C(=O)N(c2ncccn2)C1c1ccc(Cl)c(Cl)c1)c1ccco1 (configuration not stated) the results were Giardia FBPA inh inconclusive, LmPK inhibitor -7.6%, Cycloheximide cs 13.6, Sm TGR inh inconclusive, Shiga inhibitor -1.8 and Tb PYK inh 2.3%.
`C=CCOc1ccc(/C=C(\C#N)C(=O)Nc2ccccn2)cc1OC` gave Giardia FBPA inh 6.7%, LmPK inhibitor -5.1%, Cycloheximide cs -7.2, Sm TGR inh 0.3%, Shiga inhibitor -11.1 and Tb PYK inh -6.6%.
For COc1ccc(NC(=O)CCn2c(=O)c3cccn3c3cccnc32)c(OC)c1 the results were Sm TGR inh 4.5% and Tb PYK inh -6.3%.
For O=C1CC(/C=C/c2ccccn2)=Nc2ccccc2N1 the results were Giardia FBPA inh -29.8%, LmPK inhibitor 0.2%, Cycloheximide cs 21.5*, Sm TGR inh inconclusive, Shiga inhibitor 56.9* and Tb PYK inh -9.6%.
Screening O=C(COc1ccc([N+](=O)[O-])cc1)Nc1ccc(N2CCN(C(=O)c3ccco3)CC2)cc1 returned LmPK inhibitor -11.4%, Cycloheximide cs -0.3, Sm TGR inh 35.5µM*, Shiga inhibitor -16.2 and Tb PYK inh 3.2%.
Screening N/C(Cc1ccc(Cl)cc1Cl)=N\OC(=O)c1cccs1 returned Giardia FBPA inh -1.5%, LmPK inhibitor 3.6%, Cycloheximide cs 11.3, Sm TGR inh -4.7%, Shiga inhibitor 51.8* and Tb PYK inh 2.1%.
Screening O=C(Nc1nc(-c2cccnc2)cs1)c1ccc([N+](=O)[O-])cc1 returned Giardia FBPA inh -0.5%, LmPK inhibitor 1.2%, Cycloheximide cs 12.4, Sm TGR inh 8.3%, Shiga inhibitor -1.4 and Tb PYK inh -10.5%.
For OC(c1ccccc1)C(O)C(c1ccccc1)N1CCCCC1 (configuration not stated) the results were Tb PYK inh -0.2%.
Screening COc1ccc(Nc2nc(NCc3ccco3)nc(N/N=C/c3ccc(O)cc3)n2)cc1 returned Giardia FBPA inh -1.7%, LmPK inhibitor 0.2%, Cycloheximide cs 16.0*, Sm TGR inh 2.2%, Shiga inhibitor 70.4* and Tb PYK inh -3.9%.
c1cncc(-c2nc3cc4ccccc4cc3[nH]2)c1 was read as Giardia FBPA inh -22.4%, LmPK inhibitor inconclusive, Cycloheximide cs 45.5*, Sm TGR inh -13.0%, Shiga inhibitor 61.8* and Tb PYK inh -2.5%.
For CC(C)CNC(=O)COC(=O)c1cc(S(=O)(=O)N2CCCCC2)ccc1N1CCOCC1 the results were Giardia FBPA inh 2.2%, LmPK inhibitor 5.9%, Cycloheximide cs 5.7, Sm TGR inh -5.6%, Shiga inhibitor -7.7 and Tb PYK inh -1.5%.
CC(C)CC(=O)Nc1ccc(-c2nnn(CC(=O)NCc3ccco3)n2)cc1 was read as Giardia FBPA inh 4.1%, LmPK inhibitor 0.8%, Cycloheximide cs 29.2*, Shiga inhibitor 85.8* and Tb PYK inh -5.2%.
CCN(C(=O)c1cc2c(=O)n3ccccc3nc2n1C)C1CCCCC1 was read as LmPK inhibitor 2.6%, Cycloheximide cs 37.1*, Sm TGR inh 6.8%, Shiga inhibitor 61.0* and Tb PYK inh 0.0%.
For O=C(O)c1ccc(N2N=C(c3ccccc3)CC2c2ccccc2)cc1 (configuration not stated) the results were Giardia FBPA inh 2.4%, LmPK inhibitor -0.5%, Cycloheximide cs 14.1*, Sm TGR inh -3.8%, Shiga inhibitor 57.1* and Tb PYK inh -3.2%.
CC[n+]1c(/C=C/c2ccc(OC)c(OC)c2)ccc2ccccc21 was read as Giardia FBPA inh -2.8%, LmPK inhibitor 1.2%, Cycloheximide cs 25.8*, Sm TGR inh -34.1%, Shiga inhibitor 115.7* and Tb PYK inh -8.9%.
Screening COC(=O)c1ccc(NC(=O)c2cccc(N3C(=O)C4C5C=CC(C6CC56)C4C3=O)c2)cc1 (configuration not stated) returned LmPK inhibitor -2.8%, Cycloheximide cs 33.5*, Sm TGR inh -1.2%, Shiga inhibitor 64.5* and Tb PYK inh 31.9%.
`CCOc1ccc(CCNC(=O)CS(=O)Cc2nc(-c3ccc(OC)cc3)oc2C)cc1OCC` (configuration not stated) gave Giardia FBPA inh -17.5%, LmPK inhibitor 0.4%, Cycloheximide cs -5.0, Sm TGR inh 15.4%, Shiga inhibitor 3.8 and Tb PYK inh 0.0%.
For c1csc(-c2nc3c4ccccc4c4ccccc4c3[nH]2)c1 the results were Giardia FBPA inh -15.6%, LmPK inhibitor -1.4%, Cycloheximide cs 8.2, Sm TGR inh -15.6%, Shiga inhibitor -36.9 and Tb PYK inh 4.6%.
`COc1cc2c(cc1OC)C1O[C@](CCCCN3C(=O)c4ccccc4C3=O)(C2)OC2=C1C(=O)OC1(CCCCC1)C2` gave Giardia FBPA inh -11.2%[12.9 µM], LmPK inhibitor -8.2%[11.5 µM], Cycloheximide cs -2.3, Sm TGR inh 4.47µM* and Shiga inhibitor inactive.
Screening Cc1c(CCNC(=O)c2c(F)cccc2F)sc2nc(-c3ccc(F)cc3)nn12 returned Sm TGR inh 0.6% and Tb PYK inh -2.8%.
